High-throughput results as filed in PubChem BioAssay.
EPAC2 ag – agonists of human EPAC2 (RAPGEF4) | EPAC2 activation, biochemical qHTS; response scale: 100% = 6.5 mM cAMP response | Q8WZA2 | 360,000 tested, 0.079% active | Potency, µM (titrated, usually from 154 µM), actives largely listed as activators | AID 720711; further: nearly all actives have a fitted effect of over 50% in size
Target sequence (Q8WZA2 whole entry, looked up): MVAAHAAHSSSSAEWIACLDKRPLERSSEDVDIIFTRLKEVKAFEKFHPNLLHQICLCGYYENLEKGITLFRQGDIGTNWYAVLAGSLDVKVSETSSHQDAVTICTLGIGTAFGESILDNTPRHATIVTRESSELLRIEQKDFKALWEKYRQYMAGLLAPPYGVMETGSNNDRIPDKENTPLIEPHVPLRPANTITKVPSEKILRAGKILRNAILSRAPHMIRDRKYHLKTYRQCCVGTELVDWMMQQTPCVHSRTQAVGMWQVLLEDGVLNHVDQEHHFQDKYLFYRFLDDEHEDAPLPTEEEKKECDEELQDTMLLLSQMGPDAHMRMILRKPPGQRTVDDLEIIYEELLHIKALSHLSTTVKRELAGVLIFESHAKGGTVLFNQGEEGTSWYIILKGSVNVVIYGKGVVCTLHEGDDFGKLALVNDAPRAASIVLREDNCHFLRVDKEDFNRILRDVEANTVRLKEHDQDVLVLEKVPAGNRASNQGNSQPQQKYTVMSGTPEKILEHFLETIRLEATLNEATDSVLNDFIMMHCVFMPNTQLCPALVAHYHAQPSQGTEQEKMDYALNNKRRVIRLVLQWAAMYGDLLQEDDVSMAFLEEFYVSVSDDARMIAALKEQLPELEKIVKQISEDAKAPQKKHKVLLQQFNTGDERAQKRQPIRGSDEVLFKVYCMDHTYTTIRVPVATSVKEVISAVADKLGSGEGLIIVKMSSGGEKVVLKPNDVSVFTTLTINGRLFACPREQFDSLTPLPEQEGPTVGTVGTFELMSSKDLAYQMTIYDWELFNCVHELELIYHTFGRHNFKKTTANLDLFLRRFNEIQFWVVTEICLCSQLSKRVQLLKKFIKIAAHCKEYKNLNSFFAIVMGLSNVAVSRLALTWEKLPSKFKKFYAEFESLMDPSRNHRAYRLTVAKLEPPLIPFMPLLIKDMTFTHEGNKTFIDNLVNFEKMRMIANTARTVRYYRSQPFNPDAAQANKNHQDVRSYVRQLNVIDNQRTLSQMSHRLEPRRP
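EPAC2 (100 nM) mixed with Rap1B loaded with BODIPY-GDP (250 nM) plus 50 uM unlabeled GDP; compounds pinned in, 5 min RT, then read every 5 min for 30 min (ex 480, em 540 nm). Normalized to cAMP control.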
USP1 inh – USP1/UAF1 (human) deubiquitinase inhibition. O94782. recombinant USP1/UAF1, Ub-Rhodamine cleavage fluorescence. Potency, µM (top dose mostly 57.1 µM), actives largely listed as inhibitors. 390,000 tested, 0.23% active. AID 743255; further: nearly all actives have a fitted effect of over 60% in size
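1 nM enzyme complex + cpd, 15 min RT; start with Ub-Rho 150nM final; kinetic fluorescence ex 480/em 540, 6 reads q60 s. Buffer 50mM HEPES pH 7.8, 0.5mM EDTA, 0.1 mg/ml BSA, 1mM TCEP, 0.01% Tween-20.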
EPAC1 antag – antagonists of human EPAC1 | Potency, µM (titrated, usually from 115 µM), hits mostly inhibitors | EPAC1 GEF assay, Rap1b-BODIPY-GDP exchange fluorescence | O95398 | 360,000 tested, 0.14% active; further: nearly all actives have a fitted effect of over 50% in size
EPAC2 antag – EPAC2 (human) antagonism; Potency, µM (top dose mostly 114 µM), hits mostly inhibitors; AID 720708; 360,000 tested, 0.18% active; EPAC2 GEF exchange of Rap1B-BODIPY-GDP, fluorescence; Q8WZA2; further: nearly all actives have a fitted effect of over 45% in size
EPAC1 ag – EPAC1 (human) agonism; O95398; EPAC1 agonist qHTS, biochemical assay; response scale: 100% = response to 6.5 mM cAMP; Potency, µM (titrated, usually from 154 µM), usual class: activators; 360,000 tested, 0.073% active; further: nearly all actives have a fitted effect of over 60% in size
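Multi-concentration qHTS readout: loss of Rap1B-bound BODIPY-GDP fluorescence driven by 100 nM EPAC1 with excess GDP (50 uM), monitored kinetically at room temperature; agonist response expressed relative to 6.5 mM cAMP.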
USP2a block – USP2a (human) protease inhibition; USP2 core, Ub-CHOP2 coupled fluorogenic reporter, 485/531; 330,000 tested, 0.01% active; Potency, µM (titrated, usually from 38.3 µM), actives largely listed as inhibitors; AID 463254; O75604
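USP2 core (10nM final) preincubated 30min RT with compound in 20mM Tris-HCl pH 8.0, 2mM CaCl2, 2mM beta-mercaptoethanol, 0.05% CHAPS; 25nM Ub-CHOP2 plus 25nM reporter substrate added, fluorescence (Ex485/Em531) read after 60min.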
Numbers stand for hits; n = inactive; u = inconclusive; x = no result shown. The list is not random: actives were taken first. Their share in the collection is about 0.45%. The call rests on the fitted dose curve; in most records, active means well fitted curve in the direction sought with a large enough effect; inconclusive means small, poorly fitted or top-dose-only effect, or another doubt; inactive means no such curve, though single readings can be large; an effect the other way counts as inactive or inconclusive.

SMILES | EPAC2 ag | USP1 inh | EPAC1 antag | EPAC2 antag | EPAC1 ag | USP2a block
O=C(/C=C/c1ccc(O)cc1)c1ccc(NC2=C(N3CCCCC3)C(=O)c3ccccc3C2=O)cc1 | n | 16µM | n | n | n | n
CCN(CC)c1ccc(/C=C(\C#N)C(=O)c2ccc(Br)cc2)cc1 | 100µM | 25µM | n | n | 112µM | u
CCCCc1nn2c(=O)cc(COC(=O)c3cccs3)nc2s1 | x | n | x | x | x | x
COC1=C(Br)C(=O)c2nc(C)ccc2C1=O | n | 25µM | u | u | n | x
COc1cc(/C=C2\SC(=S)N(NS(=O)(=O)c3ccc(C)cc3)C2=O)cc(OC)c1OC | n | n | 79µM | 50µM | n | n
C/C(=N\NC(=O)c1cc(O)ccc1O)c1cccc(NC(=O)c2ccc(Cl)cc2)c1 | n | n | 50µM | n | n | n
CCC1CCCCN1CCCNC(=O)c1ccc(CS(=O)(=O)Cc2ccccc2F)o1 (stereo not drawn) | n | n | n | 22µM | n | n
CCCCc1nn2c(=O)cc(COC(=O)c3ccccc3NC(=O)c3cccs3)nc2s1 | x | n | x | x | x | x
CCOC(=O)c1cccc(Nc2ccc3cc(S(=O)(=O)N4CCCCC4)ccc3n2)c1 | x | n | x | x | x | x
O=C(/C=C/c1ccc([N+](=O)[O-])cc1)Nc1cccc(C(=O)Nc2ccccc2C(=O)O)c1 | n | u | 28µM | n | n | n
Cc1cccc(C(=O)N=c2c(C#N)cc3c(=O)n4cccc(C)c4nc3n2Cc2ccco2)c1 | n | u | 50µM | n | n | n
COc1cc2c(c(OC)c1OC)C(c1ccccc1C)CC(=O)O2 (stereo not drawn) | n | n | n | u | n | n
O=C1S/C(=C\c2ccc(N3CCOCC3)o2)C(=O)N1Cc1ccc(F)cc1 | 112µM | 5.6µM | n | n | n | n
CCCCc1nc(SCCOC)c2c(=O)n(C)c(=O)n(C)c2n1 | n | n | n | 18µM | n | n
O=c1[nH]c(=S)[nH]c2c1C(c1ccc(Br)cc1)c1c([nH]c(=S)[nH]c1=O)O2 | n | u | 35.5µM | n | n | u
COc1ccc(-n2c(SCC(=O)Nc3nccs3)nc3sc4c(c3c2=O)CCN(C)C4)cc1 | n | n | n | n | n | n
CCOCCCNC(=O)Cn1ncc2c([nH]c3ccccc32)c1=O | x | n | x | x | x | x
COc1ccc(OC)c2c1C(=O)c1ccccc1C2=O | 89.1µM | 31.6µM | n | n | 89.1µM | u
Cc1cc2ccccn2c1C(=O)c1cccc([N+](=O)[O-])c1 | n | n | n | u | n | n
Cc1cc(C)c(NC(=O)COC(=O)c2cccc3c2C(=O)c2ccccc2C3=O)c(C)c1 | n | n | n | n | n | n
CC1CN(S(=O)(=O)c2cccc(C(=O)Nc3ccccc3N3CCOCC3)c2)CC(C)O1 (stereo not drawn) | n | n | n | n | 25µM | n
CN1CC=C2C(C#N)=C(N)C(C#N)(C#N)[C@H](c3cccs3)[C@H]2C1 | n | u | n | n | n | n
COc1ccc(C2C(C(C)=O)=C(C)N=c3s/c(=C\c4cc(C)n(C)c4C)c(=O)n32)c(OC)c1 (stereo not drawn) | u | 18µM | n | n | n | n
CN1CC=C2C(C#N)=C(N)C(C#N)(C#N)C(CCc3ccccc3)C2C1 (stereo not drawn) | 50µM | u | u | 45µM | u | n
CC1OC(Nc2cccc3ccccc23)C(O)C(O)C1O (stereo not drawn) | n | 22.4µM | n | n | n | n
SMILES | EPAC2 ag | USP1 inh | EPAC1 antag | EPAC2 antag | EPAC1 ag | USP2a block
COc1ccc2c(c1)CC/C(=C\Nc1ccc3c(c1)OCO3)C2=O | u | u | n | n | u | n
S=C1Cc2ccccc2N1 | n | 28µM | u | n | n | n
COCCOC(=O)C(C#N)c1nc2ccccc2nc1N1CCN(Cc2ccccc2)CC1 (stereo not drawn) | n | n | n | u | n | n
CC(=O)c1cc(-c2ccc(F)cc2)n(CC(=O)NCc2ccc(C)cc2)c1C | x | n | x | x | x | x
O=C(COc1ccccc1Cl)Nc1cccc(S(=O)(=O)NC2=NCCCCC2)c1 | n | n | n | n | 126µM | n
CC1CC(C)CN(C(=O)c2cccc(S(=O)(=O)Nc3cc(C(F)(F)F)ccc3Cl)c2)C1 (stereo not drawn) | n | u | 50.1µM | 50.1µM | n | n
O=C(O)c1[nH]c2ccccc2c1C(c1cc(Br)ccc1O)c1c(C(=O)O)[nH]c2ccccc12 | n | u | 45µM | n | n | n
CCCC(=O)Nc1nnc(SCc2cc(=O)n3cccc(C)c3n2)s1 | x | n | x | x | x | x
CCOC(=O)C[C@@H]1OC[C@H](CO)N1S(=O)(=O)c1ccc(C)cc1 | n | x | n | n | n | x
CCOc1ccc(C2C(C#N)=C(N)SC(N)=C2C#N)cc1OC | x | x | x | x | x | n
O=c1cc(-c2ccccc2Cl)oc2c(NS(=O)(=O)c3cc(Cl)cc(Cl)c3O)ccc(O)c12 | n | 25.1µM | 35.5µM | 28.2µM | n | n
CC1CCCCN1S(=O)(=O)c1cc2c3c(c1)CC(=O)N3CCC2 (stereo not drawn) | x | n | x | x | x | x
Cc1cc(OC(C)C(=O)N(Cc2ccco2)Cc2ccco2)cc(C)c1Cl (stereo not drawn) | x | n | x | x | x | x
CCC(CC)C(=O)Oc1c(Sc2ccccc2[N+](=O)[O-])c(C)nn1C(C)(C)C | n | n | n | n | n | n
CN(C)c1ccc(/C=C(\C#N)C(=O)c2ccccc2)cc1 | u | 14µM | n | n | n | n
COc1cc(/C=C2\SC(=S)N(NS(=O)(=O)c3ccc(C)cc3)C2=O)ccc1O | n | n | u | u | n | n
CCOC(=O)c1c2c(n(Cc3ccccc3)c1C)C(=O)C(=O)c1ccccc1-2 | n | 2.5µM | n | n | n | x
CN(C)/C=C1\C=C2C(=O)c3ccccc3N2C1=O | 35µM | 4.5µM | n | n | u | u
COc1ccc(C(=O)Nc2cccc(/C=C(\CCC(=O)O)c3nc4ccccc4s3)c2)cc1 | n | n | 56µM | n | n | n
CCOc1ccc(NC(=O)C2Cc3ccccc3N2C(=O)c2ccccc2)cc1 (stereo not drawn) | x | n | x | x | x | x
CCN(CC)c1ccc2cc(-c3nc(-c4ccc(OC)cc4)cs3)c(=O)oc2c1 | n | n | n | 5.62µM | n | u
CCOC(=O)c1cnc(N2CCN(c3ccc(C)cc3C)CC2)c2ccccc12 | x | n | x | x | x | x
CC(=O)c1ccc(NC(=O)CSc2nnc(-c3ccco3)c(-c3ccco3)n2)cc1 | n | u | 50µM | n | n | n
O=C(CC1N=C2c3ccccc3N=C(SCc3ccccc3Cl)N2C1=O)NC1CCCCC1 (stereo not drawn) | x | n | x | x | x | x
